Laboratory results published in PubChem BioAssay (NCATS).
Results filed as inconclusive are left out. Active and inactive are the calls of the source. The call rests on the fitted dose curve; in most records, active means well fitted curve in the direction sought with a large enough effect; inconclusive means small, poorly fitted or top-dose-only effect, or another doubt; inactive means no such curve, though single readings can be large; an effect the other way counts as inactive or inconclusive.

Key:
[1] = qHTS of pediatric cancer cell lines to identify multiple opportunities for drug repurposing: Primary screen for Rh18 cells (AID 1347102); further: on the % scale 0 is the no-effect control and ±100 the full control effect; nearly all actives have a fitted effect of over 65% in size
Method in brief: (§1)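 Cells (500-1,000/well) in growth media were settled 5 h at 37 degrees C, then given compounds for 48 h. Viability was read as CellTiter-Glo luminescence. Primary runs used MIPE at 11 points (0.78 nM-46 µM) and NPC at 8 points (0.59 nM-46 µM); follow-ups used 11 points.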

[2] = qHTS of pediatric cancer cell lines to identify multiple opportunities for drug repurposing: Primary screen for RD cells (AID 1347104);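 further: plate controls were DMSO for no effect and bortezomib for full effect; nearly all actives have a fitted effect of over 55% in size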
Method in brief: (§2)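 Primary screen of approved and investigational compounds on cells in growth media at 37 degrees C, 5% CO2. MIPE set at 11-point and NPC set at 8-point dilutions; viability scored by ATP-based luminescence at 48 hours.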

[3] = qHTS of pediatric cancer cell lines to identify multiple opportunities for drug repurposing: Primary screen for MG 63 (6-TG R) cells (AID 1347105); further: on the % scale 0 is the no-effect control and ±100 the full control effect; nearly all actives have a fitted effect of over 50% in size
Method in brief: as §2

[4] = qHTS of pediatric cancer cell lines to identify multiple opportunities for drug repurposing: Primary screen for control Hh wild type fibroblast cells (AID 1347106);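 further: series mostly up to about 46 µM; on the % scale 0 is the no-effect control and ±100 the full control effect; a drop in luminescence marks cytotoxicity and a rise apparent proliferation; nearly all actives have a fitted effect of over 55% in size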
Method in brief: as §1

[5] = qHTS of pediatric cancer cell lines to identify multiple opportunities for drug repurposing: Primary screen for Rh30 cells (AID 1347107); further: series mostly up to about 46 µM; on the % scale 0 is the no-effect control and ±100 the full control effect; nearly all actives have a fitted effect of over 75% in size
Method in brief: as §1

[6] = qHTS of pediatric cancer cell lines to identify multiple opportunities for drug repurposing: Primary screen for Rh41 cells (AID 1347108);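 further: series mostly up to about 46 µM; luminescence drop marks cytotoxic hits; nearly all actives have a fitted effect of over 70% in size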
Method in brief: as §2

[7] = qHTS of pediatric cancer cell lines to identify multiple opportunities for drug repurposing: Primary screen for OHS-50 cells (AID 1347103);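 further: plate controls were DMSO neutral control for no effect and bortezomib positive control for full effect; nearly all actives have a fitted effect of over 40% in size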
Method in brief: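 Cells (500-1,000/well) rested 5 h, then received compounds for 48 h; metabolically active cells were measured by CellTiter-Glo luminescence. Final concentrations spanned up to 46 µM (MIPE, 11-point) or 0.59 nM-46 µM (NPC, 8-point) in primary screens, 11-point in follow-ups.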

Measured: activity change, negative = cytotoxic

O=c1[nH]cnc2nc[nH]c12
not listed: [7]
inactive: all other assays above

CCCCCOC(=O)Nc1nc(=O)n([C@@H]2O[C@H](C)[C@@H](O)[C@H]2O)cc1F
not listed: [7]
inactive: all other assays above

O=C(CN1CCNCC1)NC1CCCCC1
not listed: [7]
inactive: all other assays above

O=C(O)CCC(=O)O
not listed: [7]
inactive: all other assays above

O=C(O)c1ccc[n+]([O-])c1
not listed: [2] | [7]
inactive: all other assays above

CC(=O)N[C@@H](Cc1ccc(O)cc1)C(=O)O
not listed: [2] | [7]
inactive: all other assays above

CC(CN(C)C)C(C)(O)Cc1ccc(Cl)cc1 (centres undefined)
not listed: [2] | [7]
inactive: all other assays above

CC(=O)N(CC(O)CN(C(C)=O)c1c(I)c(C(=O)NCC(O)CO)c(I)c(C(=O)NCC(O)CO)c1I)c1c(I)c(C(=O)NCC(O)CO)c(I)c(C(=O)NCC(O)CO)c1I (centres undefined)
not listed: [1] | [6]
inactive: all other assays above

CN(C/C=C/C#CC(C)(C)C)Cc1cccc2ccccc12
not listed: [3] | [7]
inactive: all other assays above

OCc1ccc(Cl)cc1Cl
not listed: [7]
inactive: all other assays above

O=C(O)C(S)C(S)C(=O)O (centres undefined)
not listed: [7]
inactive: all other assays above

CCOC(=O)[C@H](CCc1ccccc1)N[C@@H](C)C(=O)N1CCC[C@H]1C(=O)O
not listed: [7]
inactive: all other assays above

O=C(CCBr)N1CCN(C(=O)CCBr)CC1
not listed: [7]
inactive: all other assays above

O=C1c2ccccc2S(=O)(=O)N1CCCCN1CCN(c2ncccn2)CC1
not listed: [7]
inactive: all other assays above

CN1C[C@@H]2C[C@H]1CN2c1cc2c(cc1F)c(=O)c(C(=O)O)cn2C1CC1
not listed: [7]
inactive: all other assays above

OC(CCN1CCCC1)(c1ccccc1)C1CCCCC1 (centres undefined)
not listed: [2] | [7]
inactive: all other assays above

COCC(=O)Nc1c(I)c(C(=O)NCC(O)CO)c(I)c(C(=O)N(C)CC(O)CO)c1I (centres undefined)
not listed: [2] | [7]
inactive: all other assays above

COC(=O)c1cccnc1
inactive: [1] | [3] | [5] | [6]

NS(=O)(=O)c1ccc(NC(=O)CCC(=O)O)cc1
inactive: [1] | [2] | [3] | [5]

C[C@H]1COc2c(C3(N)CC3)c(F)cc3c(=O)c(C(=O)O)cn1c23
inactive: [1] | [3] | [5] | [6]

CCCCCCCCCCCCCCCCN
not listed: [4] | [7]
inactive: all other assays above

CCCCCC(C)N (centres undefined)
not listed: [7]
inactive: all other assays above

N[C@@H](Cc1ccc(O)cc1)C(=O)O
inactive: [1] 18.9% [at 9.22 µM] | [2] 14.4% [at 9.22 µM] | [3] -16.1% [at 9.22 µM] | [4] 11.3% [at 9.22 µM] | [5] 21.6% [at 9.22 µM] | [6] 24.2% [at 9.22 µM]

O=C(OOC(=O)c1ccccc1)c1ccccc1
not listed: [4] | [7]
inactive: all other assays above

O=C1c2cccc(O)c2C(=O)c2c(O)cccc21
not listed: [2] | [7]
inactive: all other assays above

O=C(O)Cc1cn(-c2ccccc2)nc1-c1ccc(Cl)cc1
not listed: [7]
inactive: all other assays above

CC1(C)S[C@@H]2[C@H](N=CN3CCCCCC3)C(=O)N2[C@H]1C(=O)O
not listed: [7]
inactive: all other assays above

CCCCOC(=O)c1ccc(N)cc1
inactive: [1] | [3] | [5] | [6]

Cc1ccc2c(c1)c1c3n2CCNC3CCC1 (centres undefined)
not listed: [7]
inactive: all other assays above

Cc1onc(-c2ccccc2)c1-c1ccc(S(N)(=O)=O)cc1
not listed: [7]
inactive: all other assays above

NC(N)=NS(=O)(=O)c1ccc(N)cc1
not listed: [7]
inactive: all other assays above

O[C@@H]1CO[C@H]2[C@@H]1OC[C@@H]2O
not listed: [7]
inactive: all other assays above
